Assay results: PubChem BioAssay (NCATS)
Where “and” joins values, the source holds several entries; their conditions need not be identical. Equal entries are not always repeated. Records with an inconclusive call do not appear. Where a structure was tested more than once in an assay, its records may differ in their call. Calls of active or inactive are those of the source. Unless noted, the call rests on the fitted dose curve; in most records, active means well fitted curve in the direction sought with a large enough effect; inconclusive means small, poorly fitted or top-dose-only effect, or another doubt; inactive means no such curve, though single readings can be large; an effect the other way counts as inactive or inconclusive.

Legend:
[1] = system: OV90; assay: Primary qHTS to identify gynecologic anti-cancer compounds using libraries of approved drugs and bioactive compounds (AID 1345084); conditions: Gynecologic cancer cell panel viability, ATPlite luminescence, 48 h; series mostly up to 57.5 µM; further: nearly all actives have a fitted effect of over 55% in size; further: potency means the concentration at half of the fitted maximal effect; on activity change, negative = cytotoxicity: on the % scale 0 is the no-effect control and ±100 the full control effect
How it was run: (§1)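 Five-concentration response, 48 h; readout is ATP-driven luciferase luminescence.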

[2] = system: PA-1; assay: as above; conditions: Gynecologic cancer cell panel viability, ATPlite luminescence, 48 h; series mostly up to 57.5 µM
How it was run: as §1

[3] = system: SKOV3; assay: as above; conditions: Gynecologic cancer cell panel viability, ATPlite luminescence, 48 h; series mostly up to 57.5 µM
How it was run: as §1

[4] = system: Tov-21-G; assay: as above; conditions: Gynecologic cancer cell panel viability, ATPlite luminescence, 48 h; series mostly up to 57.5 µM
How it was run: as §1

[5] = system: Tov112D; assay: as above; conditions: Gynecologic cancer cell panel viability, ATPlite luminescence, 48 h; series mostly up to 57.5 µM
How it was run: as §1

[6] = Drug repurposing screens with cells derived from glioblastoma tumor samples (AID 1345199); conditions: GBM patient neurospheres viability, ATP luminescence, 48 h; further: nearly all actives have a fitted effect of over 40% in size; further: potency means the concentration at half of the fitted maximal effect; on activity, negative = cell killing: on the % scale 0 is the no-effect control and ±100 the full control effect
How it was run: (§2)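 Four patient lines of CD133+ GBM neurospheres were screened at several concentrations; hits were retested in those lines plus three slower-growing GBM lines, using 48-hour treatment and ATP-based viability.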

[7] = system: astro; assay: as above; conditions: viability, ATP luminescence, 48 h; series mostly up to 45.9 µM
How it was run: as §2

[8] = qHTS assay for small molecule activators of the human pregnane X receptor (PXR) signaling pathway (AID 720659; call rule not given here; further: 0% is about no effect)
[9] = biological target: Nuclear receptor subfamily 1 group I member 2 (Rattus norvegicus) (UniProt Q9R1A7); assay: qHTS assay for small molecule activators of the rat pregnane X receptor (rPXR) signaling pathway (AID 651751; call rule not given here; further: 0% is about no effect); conditions: rPXR reporter cells, luciferase (One-Glo), 24 h
[10] = at 45.9 µM (top of the series), tumour line B
[11] = at 45.9 µM (top of the series), tumour line D
[12] = at 46 µM (top of the series), tumour line A
[13] = at 21.2 µM (top of the series), tumour line B
[14] = at 21.2 µM (top of the series), tumour line D
[15] = at 21.3 µM (top of the series), tumour line A

Sequence of Nuclear receptor subfamily 1 group I member 2 (Rattus norvegicus) (Q9R1A7 whole entry, looked up): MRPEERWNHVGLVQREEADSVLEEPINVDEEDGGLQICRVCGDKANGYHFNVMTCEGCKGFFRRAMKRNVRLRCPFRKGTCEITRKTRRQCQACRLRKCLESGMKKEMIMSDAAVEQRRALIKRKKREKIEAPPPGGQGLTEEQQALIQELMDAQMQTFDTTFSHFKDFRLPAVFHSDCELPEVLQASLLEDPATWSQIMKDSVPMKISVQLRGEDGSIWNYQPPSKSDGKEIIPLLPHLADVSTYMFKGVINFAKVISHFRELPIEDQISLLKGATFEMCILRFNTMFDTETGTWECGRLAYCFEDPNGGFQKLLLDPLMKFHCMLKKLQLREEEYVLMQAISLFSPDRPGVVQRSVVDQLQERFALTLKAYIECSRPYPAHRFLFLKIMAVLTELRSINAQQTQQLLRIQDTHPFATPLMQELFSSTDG

NCC(CC(=O)O)c1ccc(Cl)cc1 (stereo unspecified)
inactive: activity change, negative = cytotoxicity [1] 19.2% [at 0.462 µM] | activity change, negative = cytotoxicity [2] 5.78% [at 0.462 µM] | activity change, negative = cytotoxicity [3] 1.02% [at 0.462 µM] | activity change, negative = cytotoxicity [4] 5.93% [at 0.462 µM] | activity change, negative = cytotoxicity [5] -1.06% [at 0.462 µM] | activity, negative = cell killing [6, 10] -0.559% | activity, negative = cell killing [6, 11] -15.2% | activity, negative = cell killing [6, 12] -26.1% | Potency [7]

NN=C(N)N
inactive: Potency [1] | Potency [2] | Potency [3] | Potency [4] | Potency [5] | activity, negative = cell killing [6, 10] -4.67% | activity, negative = cell killing [6, 11] 9.02% | activity, negative = cell killing [6, 12] -2.8% | Potency [7]

CC[C@@H](CO)NC(=O)[C@@H]1C=C2c3cccc4c3c(cn4C)C[C@H]2N(C)C1
active: Potency ([6]; tumour line A) 35.5 µM | Potency ([6]; tumour line B) 17.8 µM
inactive: Potency [1] | Potency [2] | Potency [3] | Potency [4] | Potency [5]

OCCOc1ccccc1
inactive: Potency [1] | Potency [2] | Potency [3] | Potency [4] | Potency [5] | activity, negative = cell killing [6, 10] 3.03% and -11.2% | activity, negative = cell killing [6, 11] -21.5% and 1.35% | activity, negative = cell killing [6, 12] -19.1% | Potency [7] | outcome [8]

O=P1(NCCCl)OCCCN1CCCl (stereo unspecified)
inactive: Potency [1] | Potency [2] | Potency [3] | Potency [4] | Potency [5] | activity, negative = cell killing [6, 13] -10.6% | activity, negative = cell killing [6, 14] -4.8% | activity, negative = cell killing [6, 15] -27.9% | Potency [7]

CNCC(O)c1ccc(O)cc1 (stereo unspecified)
inactive: Potency [1] | Potency [2] | Potency [3] | Potency [4] | Potency [5] | activity, negative = cell killing [6, 13] 9.4% | activity, negative = cell killing [6, 14] 0.215% | activity, negative = cell killing [6, 15] -26.2% | Potency [7] | max response [9] -0.194% | outcome [8]

CC1OC(C)OC(C)O1 (stereo unspecified)
inactive: Potency [1] | Potency [2] | Potency [3] | Potency [4] | Potency [5] | activity, negative = cell killing [6, 10] 0.183% and 0.957% | activity, negative = cell killing [6, 11] -11.1% and -5.15% | activity, negative = cell killing [6, 12] -20.8% and 1.27% | Potency [7]

CCOP(=S)(OCC)Oc1cc(C)nc(C(C)C)n1
inactive: Potency [1] | Potency [2] | Potency [3] | Potency [4] | Potency [5] | activity, negative = cell killing [6, 10] -12.9% | activity, negative = cell killing [6, 11] 4.41% | activity, negative = cell killing [6, 12] -24.4% | Potency [7] | max response [9] 3.69% and 1.39%

COC[C@@H](NC(C)=O)C(=O)NCc1ccccc1
inactive: Potency [1] | Potency [2] | Potency [3] | Potency [4] | Potency [5]

CC(O)(CS(=O)(=O)c1ccc(F)cc1)C(=O)Nc1ccc(C#N)c(C(F)(F)F)c1 (stereo unspecified)
inactive: Potency [1] | Potency [2] | Potency [3] | Potency [4] | Potency [5]

COc1ccc(C(CN(C)C)C2(O)CCCCC2)cc1 (stereo unspecified)
inactive: Potency [1] | Potency [2] | Potency [3] | Potency [4] | Potency [5] | activity, negative = cell killing [6, 10] -10.5% | activity, negative = cell killing [6, 11] 1.59% | activity, negative = cell killing [6, 12] -20% | Potency [7]

Cc1ncc(CNC(=O)N(CCCl)N=O)c(N)n1
inactive: Potency [2] | Potency [3] | Potency [4] | Potency [5] | activity, negative = cell killing [6, 10] -2.44% | activity, negative = cell killing [6, 11] -2.73% | activity, negative = cell killing [6, 12] -26.1% | Potency [7]
active: Potency [1] 35.5 µM

CN1C(=S)CN=C(c2ccccc2)c2cc(Cl)ccc21
inactive: Potency [1] | Potency [2] | Potency [3] | Potency [4] | Potency [5] | activity, negative = cell killing [6, 10] -24.8% | activity, negative = cell killing [6, 11] -20.4%

c1ccc2c(c1)Nc1ccccc1S2
active: Potency ([6]; tumour line A) 31.6 µM
inactive: Potency [1] | Potency [2] | Potency [3] | Potency [4] | Potency [5] | activity, negative = cell killing [6, 10] -14.1% | activity, negative = cell killing [6, 11] -9.6% | activity, negative = cell killing ([6]; at 91.6 µM (top of the series), tumour line B) -11.1% | activity, negative = cell killing ([6]; at 91.6 µM (top of the series), tumour line D) -20.1% | Potency [7] | max response [9] 0.0251% and 2.69%

CCN(CC)CCOC(=O)C(O)(c1ccccc1)c1ccccc1
inactive: Potency [1] | Potency [2] | Potency [3] | Potency [4] | Potency [5] | activity, negative = cell killing [6, 10] -7.05% | activity, negative = cell killing [6, 11] -0.674% | activity, negative = cell killing [6, 12] -16.9% | Potency [7]

CCCC(C)(COC(N)=O)COC(=O)NC(C)C (stereo unspecified)
inactive: Potency [1] | Potency [2] | Potency [3] | Potency [4] | Potency [5] | activity, negative = cell killing [6, 10] -7.57% | activity, negative = cell killing [6, 11] -17.6% | Potency [7] | max response [9] 6.19% and 1.57%

CCCN1CCC[C@@H]2Cc3nc(N)ncc3C[C@H]21
inactive: Potency [1] | Potency [2] | Potency [3] | Potency [4] | Potency [5] | activity, negative = cell killing [6, 10] -7.67% | activity, negative = cell killing [6, 11] -0.18% | Potency [7]

O=c1[nH]c2ccccc2n1CCCN1CCC(n2c(=O)[nH]c3cc(Cl)ccc32)CC1
active: Potency ([6]; tumour line A) 2.82 µM
inactive: Potency [1] | Potency [2] | Potency [3] | Potency [4] | Potency [5] | activity, negative = cell killing [6, 10] -24.9% | Potency [7]

O=[N+]([O-])c1cc([As](=O)(O)O)ccc1O
inactive: Potency [1] | Potency [2] | Potency [3] | Potency [4] | Potency [5] | Potency [7]
